Compound activity: PubChem BioAssay, National Center for Advancing Translational Sciences (NCATS)
BAZ2B inh – inhibitors of human BAZ2B bromodomain; AlphaScreen BAZ2B-H3K14Ac peptide displacement; 360,000 tested, 4.4% active; AID 504333; Potency, µM (series often up to 114 µM), without a hit: top-dose activity change, negative = inhibition, usual class: inhibitors; Q9UIF8; also: % is scaled to controls: 0 for no effect and ±100 for the full control effect; nearly all actives have a fitted effect of over 60% in size
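Multi-concentration screen (max 110 uM) measuring displacement of acetylated histone H3 peptide from BAZ2B by AlphaScreen, using 50 nM protein, 50 nM peptide and 10 ug/mL streptavidin donor plus Ni-chelate acceptor beads.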
HP1b chromo inh – HP1-beta chromodomain-methylated histone interaction inhibition. P83916. AlphaScreen HP1-beta / biotin-H3K9me3 peptide binding. Potency, µM (doses to about 114 µM), inactives show at the top dose activity change, negative = inhibition, usual class: inhibitors. 390,000 tested, 0.56% active; also: nearly all actives have a fitted effect of over 70% in size
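HP1-beta protein (50 nM final) preincubated 30 min at room temperature with biotinylated H3(1-18)K9me3 peptide (50 nM) in PBS pH 7.4, 0.01% Tween-20, then compound added for 30 min. AlphaScreen streptavidin donor/nickel chelate acceptor beads (10 ug/mL final), 30 min dark, luminescence read.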
JMJD2A Tudor inh – JMJD2A Tudor domain (human) inhibition | AlphaScreen JMJD2A-Tudor / H3K4me3 peptide binding | Potency, µM (doses to about 114 µM), without a hit: at the highest dose activity change, negative = inhibition, hits mostly inhibitors | 390,000 tested, 4.4% active; also: % is scaled to controls: 0 for no effect and ±100 for the full control effect; nearly all actives have a fitted effect of over 50% in size
Target sequence (O75164 whole entry, looked up, the tested form may be a part): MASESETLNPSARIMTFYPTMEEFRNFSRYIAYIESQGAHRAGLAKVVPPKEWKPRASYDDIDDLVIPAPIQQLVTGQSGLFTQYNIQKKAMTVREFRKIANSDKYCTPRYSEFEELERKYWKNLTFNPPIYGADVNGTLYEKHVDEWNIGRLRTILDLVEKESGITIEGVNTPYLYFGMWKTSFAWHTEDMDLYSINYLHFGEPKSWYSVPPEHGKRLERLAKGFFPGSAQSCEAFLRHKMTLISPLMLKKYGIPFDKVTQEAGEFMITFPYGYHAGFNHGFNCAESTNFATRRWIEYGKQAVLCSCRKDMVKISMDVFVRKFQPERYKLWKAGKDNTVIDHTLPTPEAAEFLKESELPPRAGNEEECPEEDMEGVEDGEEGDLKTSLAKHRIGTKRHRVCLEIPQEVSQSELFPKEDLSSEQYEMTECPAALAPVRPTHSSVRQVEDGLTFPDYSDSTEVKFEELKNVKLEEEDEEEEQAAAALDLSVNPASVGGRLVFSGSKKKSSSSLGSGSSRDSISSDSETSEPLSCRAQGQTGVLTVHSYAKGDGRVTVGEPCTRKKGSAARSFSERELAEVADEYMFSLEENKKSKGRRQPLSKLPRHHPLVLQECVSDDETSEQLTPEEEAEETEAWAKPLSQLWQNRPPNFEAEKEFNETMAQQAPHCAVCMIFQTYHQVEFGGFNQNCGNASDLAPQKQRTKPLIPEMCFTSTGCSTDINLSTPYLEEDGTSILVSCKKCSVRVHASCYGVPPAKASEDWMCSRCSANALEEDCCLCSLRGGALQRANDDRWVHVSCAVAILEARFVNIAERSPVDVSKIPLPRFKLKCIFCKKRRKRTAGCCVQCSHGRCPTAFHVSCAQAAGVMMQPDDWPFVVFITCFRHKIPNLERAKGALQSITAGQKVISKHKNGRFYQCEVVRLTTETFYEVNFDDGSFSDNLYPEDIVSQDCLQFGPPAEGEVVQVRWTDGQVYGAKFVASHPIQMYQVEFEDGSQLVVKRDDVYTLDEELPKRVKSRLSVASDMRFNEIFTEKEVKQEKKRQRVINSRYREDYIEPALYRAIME
Sfp inh – blocks B. subtilis Sfp PPTase activity; Q9F4F7; Biochemical Sfp PPTase activity, qHTS; Potency, µM, for the others: largest response in the series, negative = inhibition, actives largely listed as inhibitors; 310,000 tested, 3.5% active; AID 1490;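 also: the enzyme is Sfp with the accession as filed and its product quenches rhodamine fluorescence; 0% = enzyme reaction without inhibitor and -100% = no enzyme wells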
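Compounds were incubated with enzyme (final 15 nM) for 15 min at room temperature before substrate addition started the reaction. Fluorescence at 525 nm excitation, 598 nm emission was recorded immediately and after 30 minutes.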
G9a inh – inhibitors of human histone lysine methyltransferase G9a | G9a H3K9 monomethylation, AlphaScreen, 2 h | 350,000 tested, 8.8% active | Q96KQ7 | Potency, µM (top dose mostly 102 µM), for inactives: at the top dose activity, negative = inhibition, actives largely listed as inhibitors | AID 504332; also: % is scaled to controls: 0 for no effect and ±100 for the full control effect; nearly all actives have a fitted effect of over 75% in size
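Step 1: enzyme (final 20 nM) with compound, 15 min RT. Step 2: substrate peptide 500 nM and SAM 20 uM, 2 h RT. Step 3: anti-H3K9me1 antibody and AlphaScreen beads, 10 min, then plate read.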
L3MBTL1 inh – inhibitors of human L3MBTL1 | Q9Y468 | AID 485360 | AlphaScreen L3MBTL1–H3K9me1 peptide binding | Potency, µM (titrated, usually from 57.1 µM), without a hit: at the top dose activity, negative = inhibition, hits mostly inhibitors | 230,000 tested, 0.66% active; also: % is scaled to controls: 0 for no effect and ±100 for the full control effect; nearly all actives have a fitted effect of over 60% in size
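L3MBTL1 (50 nM) pre-complexed 30 min with biotinylated H3(1-15)K9me1 peptide (75 nM), then compounds added for 30 min at room temperature; AlphaScreen streptavidin donor/nickel chelate acceptor beads (10 ug/mL final) read after 30 min dark incubation.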
* hit, by the source's call; ! = not active in a repeat; [ ] = remark or other dose. This is a sample that favours compounds with a hit; in the whole collection about 12% have one here. Calls follow the shape of the dose curve; as a rule, active = well fitted curve in the direction sought with a large enough effect; inconclusive = small, poorly fitted or top-dose-only effect, or another doubt; inactive = no such curve, though single readings can be large; an effect the other way counts as inactive or inconclusive. Potency is read from the fitted curve at half-maximal effect.

CC(=O)Nc1ccc(-c2cn3c(n2)SCC3)cc1 was read as BAZ2B inh -14%, HP1b chromo inh inconclusive, JMJD2A Tudor inh -20%, Sfp inh -1% and G9a inh 16%[2.33 µM].
CCn1c(SCC(=O)N2CCC(C)CC2)nnc1-c1ccco1 was read as BAZ2B inh -4%, HP1b chromo inh 17%, JMJD2A Tudor inh 6%, Sfp inh 18% and G9a inh -30%.
For Cc1cc(Cl)c(OCCCCN2CCOCC2)c(Br)c1 the results were BAZ2B inh 50µM*, HP1b chromo inh inconclusive, JMJD2A Tudor inh 3.5µM*, Sfp inh -37%, G9a inh inconclusive and L3MBTL1 inh -7%.
`CC1CCN(C(=O)C(C)OC(=O)c2ccc(S(C)(=O)=O)c([N+](=O)[O-])c2)CC1` (stereo not drawn) gave HP1b chromo inh 42% and JMJD2A Tudor inh -20%.
`CSc1nn(Cc2ccc(Br)cc2)c(N(C(C)=O)C(C)=O)c1S(=O)(=O)c1ccccc1` gave BAZ2B inh -1%, HP1b chromo inh 32%, JMJD2A Tudor inh 2% and G9a inh 8%[59 µM].
`O=C1NC(=S)S/C1=C/c1ccc(N2CCOCC2)o1` gave BAZ2B inh 20µM*, HP1b chromo inh 35µM*, JMJD2A Tudor inh 40µM*, Sfp inh inconclusive, G9a inh 4.5µM* and L3MBTL1 inh 32µM*.
Screening ClCC1NCC(c2ccccc2Cl)c2c1[nH]c1ccccc21 (stereo not drawn) returned BAZ2B inh 45µM*, HP1b chromo inh 10%, JMJD2A Tudor inh inconclusive, Sfp inh -3% and G9a inh inconclusive.
`CCN(CC)c1ccc(N)cc1` gave BAZ2B inh 32µM*, HP1b chromo inh 13µM*, JMJD2A Tudor inh 18µM*, G9a inh -4%[0.501 µM] and L3MBTL1 inh inconclusive.
Screening Cc1ccn2c(NCc3ccco3)c(-c3ccccc3)nc2c1 returned HP1b chromo inh 22% and JMJD2A Tudor inh inconclusive.
O=C(CSc1n[nH]c(-c2ccco2)n1)N1c2ccccc2Sc2ccccc21 was read as BAZ2B inh 56µM*, HP1b chromo inh -10%, JMJD2A Tudor inh -26%, Sfp inh inconclusive, G9a inh 50µM* and L3MBTL1 inh -24%.
For O=C(CCCC1=NS(=O)(=O)c2ccccc2N1)OCc1ccc(Cl)cc1 the results were BAZ2B inh -2%, HP1b chromo inh 54%, JMJD2A Tudor inh -11% and Sfp inh 13%.
Screening CCn1nnnc1NCc1ccc(SC)cc1 returned BAZ2B inh 7%, HP1b chromo inh 29%, JMJD2A Tudor inh -6%, Sfp inh 8%, G9a inh 16%[59 µM] and L3MBTL1 inh 3%.
For CC1=NN(C(N)=S)C(=O)C1N=Nc1ccccc1 (stereo not drawn) the results were BAZ2B inh 2%, HP1b chromo inh 26%, JMJD2A Tudor inh -19%, Sfp inh inconclusive, G9a inh 2% and L3MBTL1 inh 16%.
COC1[C@@H](OC)C[C@H](C)[C@@H](OC)C2=CC(=O)C=C(NC(=O)/C(C)=C/C=C\[C@H](OC)[C@@H](OC(N)=O)/C(C)=C/[C@@H]1C)C2=O (stereo partly drawn) was read as Sfp inh -27%.
`O=C(COC(=O)c1cccnc1Cl)c1ccc(F)cc1` gave BAZ2B inh -13%, HP1b chromo inh 45%, JMJD2A Tudor inh 1%, Sfp inh 20%, G9a inh 5% and L3MBTL1 inh 5%[11.4 µM].
O=C(CNC(=O)c1ccc2c(c1)OCO2)N/N=C/c1cc(Br)ccc1O was read as BAZ2B inh -9%, HP1b chromo inh 13%, JMJD2A Tudor inh inconclusive, Sfp inh 20% and G9a inh 79µM*.
Cc1c(C(=O)Oc2cccc3cccnc23)cccc1[N+](=O)[O-] was read as BAZ2B inh 14µM*, HP1b chromo inh inconclusive, JMJD2A Tudor inh 45µM*, Sfp inh -19% and G9a inh inconclusive.
For CCOC(=O)C1CCN(S(=O)(=O)c2cc3c(cc2C)NC(=O)CO3)CC1 the results were BAZ2B inh 24%, HP1b chromo inh 36%, JMJD2A Tudor inh -6%, Sfp inh 14% and L3MBTL1 inh 55%.
Screening COc1ccc(-c2csc(NCc3ccco3)n2)cc1 returned BAZ2B inh 50µM*, HP1b chromo inh inconclusive, JMJD2A Tudor inh 79µM*, Sfp inh -10%, G9a inh 40µM* and L3MBTL1 inh -3%.
`Cc1cccc2sc(NNC(=O)C3COc4ccccc4O3)nc12` (stereo not drawn) gave BAZ2B inh -29%, HP1b chromo inh 18%, JMJD2A Tudor inh -32%, Sfp inh 32µM*, G9a inh 18µM* and L3MBTL1 inh -5%.
Screening CCOC(=O)COc1cc(Br)c(/C=N/Nc2ccccc2)cc1OC returned BAZ2B inh -1%, HP1b chromo inh 27%, JMJD2A Tudor inh -24%, Sfp inh 4%, G9a inh 10µM* and L3MBTL1 inh -5%.
Screening Cc1cc(C)nc(SCC(=O)Nc2ncccn2)n1 returned BAZ2B inh -9%, Sfp inh 11%, G9a inh 15% and L3MBTL1 inh -8%.
Screening CCCCCc1cc(=O)oc2c(C(CCN3CCCC(C)C3)c3ccc(N(C)C)cc3)c(OC)cc(OC)c12 (stereo not drawn) returned BAZ2B inh 11µM*, HP1b chromo inh 25µM*, JMJD2A Tudor inh 25µM*, Sfp inh 56µM* and G9a inh -8%[12.7 µM].
For O=C(Nc1ccc(-c2nnn(CC(=O)N3CCN(C(=O)c4ccco4)CC3)n2)cc1)c1ccccc1F the results were BAZ2B inh -14%, Sfp inh -3%, G9a inh 56µM* and L3MBTL1 inh -4%.
For Cc1ccc(S(=O)(=O)N2CCN(CC(=O)N/N=C/c3ccco3)CC2)cc1 the results were BAZ2B inh -6%, HP1b chromo inh 20%, JMJD2A Tudor inh -16%, Sfp inh 8%, G9a inh 3%[59 µM] and L3MBTL1 inh 4%.
